“And” between values parts separate entries of the source, which are not always exact repeats. Equal entries are not always repeated. The whole screen tested about 5,500 compounds, of which about 2,000 (36%) were called active. Inconclusive results (about 18%) are left out. Rule as the data show it: active = normalized growth mostly below about 0.91 (no sharp cut-off); inconclusive = no clear call, values can overlap the other calls; inactive = mostly above about 0.92. The list shows a part of the results.
Test: chemical genetic growth profiling, strain panel (AID 1159580);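 also: tested at 20 µM; growth read once vehicle control cultures reached saturation at 30 °C; 1 = growth at the plate median or of vehicle wells; lower values mean less growth of the strain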
Conditions: S. cerevisiae deletion strains, growth OD

Measured: normalized growth

NC(CO)C(=O)NNCc1ccc(O)c(O)c1O (configuration not stated)
active: locus YGR229C, strain SMI1, active compounds read low 0.775 | locus YHR027C, strain rpn1, active compounds read low 0.911
inactive: locus YAL013W, strain DEP1, active compounds read low 0.941 | locus YAL021C, strain ccr4, active compounds read low 0.96 | locus YAL026C, strain drs2, active compounds read low 0.977 | locus YAL030W, strain snc1, active compounds read low 0.986 | locus YAL040C, strain CLN3, active compounds read low 0.967 | locus YBL061C, strain skt5, active compounds read low 0.999 | locus YBR009C, strain hhf1, active compounds read low 0.971 | locus YBR021W, strain FUR4, active compounds read low 1.02 | locus YBR023C, strain chs3, active compounds read low 0.984 | locus YBR171W, strain sec66, active compounds read low 0.996 | locus YBR229C, strain ROT2, active compounds read low 1.02 | locus YBR231C, strain swc5, active compounds read low 1 | locus YBR279W, strain paf1, active compounds read low 0.97 | locus YCL011C, strain gbp2, active compounds read low 0.946 | locus YCL016C, strain dcc1, active compounds read low 0.977 | locus YCL029C, strain bik1, active compounds read low 0.997 | locus YCL069W, strain vba3, active compounds read low 0.968 | locus YCR088W, strain abp1, active compounds read low 1 | locus YDL005C, strain med2, active compounds read low 1.01 | locus YDL035C, strain GPR1, active compounds read low 1.02 | locus YDL040C, strain nat1, active compounds read low 1.01 | locus YDL074C, strain BRE1, active compounds read low 0.98 | locus YDL101C, strain DUN1, active compounds read low 0.99 | locus YDL185W, strain tfp1, active compounds read low 1 | locus YDL192W, strain arf1, active compounds read low 0.998 | locus YDR001C, strain nth1, active compounds read low 0.982 | locus YDR069C, strain doa4, active compounds read low 0.966 | locus YDR101C, strain arx1, active compounds read low 0.971 | locus YDR137W, strain rgp1, active compounds read low 0.91 | locus YDR150W, strain NUM1, active compounds read low 1.03 | locus YDR159W, strain sac3, active compounds read low 1.02 | locus YDR162C, strain NBP2, active compounds read low 1.02 | locus YDR195W, strain ref2 1.03 | locus YDR297W, strain sur2, active compounds read low 0.994 | locus YDR318W, strain mcm21, active compounds read low 1 | locus YDR334W, strain swr1, active compounds read low 0.982 | locus YDR335W, strain msn5, active compounds read low 0.995 | locus YDR363W, strain ESC2, active compounds read low 0.968 | locus YDR388W, active compounds read low 0.99 | locus YDR392W, strain spt3, active compounds read low 1.03 | locus YDR502C, strain sam2, active compounds read low 0.988 | locus YEL003W, strain gim4, active compounds read low 0.981 | locus YEL037C, strain rad23, active compounds read low 0.98 | locus YEL061C, strain CIN8 (second series), active compounds read low 0.981 | locus YEL061C, strain CIN8, active compounds read low 1.01 | locus YER002W, strain NOP16, active compounds read low 1 | locus YER015W, strain faa2, active compounds read low 0.947 | locus YER016W, strain bim1, active compounds read low 0.994 | locus YER110C, active compounds read low 0.984 | locus YER111C, strain swi4, active compounds read low 0.966 | locus YER155C, strain BEM2 (second series), active compounds read low 1.08 | locus YER155C, strain BEM2, active compounds read low 1 | locus YER167W, strain BCK2, active compounds read low 1.02 | locus YFR010W, strain ubp6, active compounds read low 0.989 | locus YGL078C, strain dbp3, active compounds read low 0.993 | locus YGL086W, strain mad1, active compounds read low 0.993 | locus YGL167C, strain pmr1, active compounds read low 0.996 | locus YGL173C, strain kem1, active compounds read low 1.01 | locus YGL227W, strain vid30, active compounds read low 1.01 | locus YGL240W, strain doc1, active compounds read low 1.06 | locus YGL248W, strain PDE1, active compounds read low 1.01 | locus YGL253W, strain hxk2, active compounds read low 0.958 | locus YGR078C, strain PAC10, active compounds read low 0.995 | locus YGR135W, strain pre9, active compounds read low 0.994 | locus YGR252W, strain gcn5, active compounds read low 0.986 | locus YHR013C, strain ard1, active compounds read low 0.987 | locus YHR030C, strain SLT2, active compounds read low 1.02 and 1.05 | locus YHR079C, strain IRE1 (second series), active compounds read low 1 | locus YHR079C, strain IRE1, active compounds read low 1.06 | locus YHR094C, strain hxt1, active compounds read low 1.01 | locus YHR129C, strain ARP1, active compounds read low 1.01 | locus YHR142W, strain chs7, active compounds read low 0.964 | locus YHR200W, strain rpn10, active compounds read low 0.986 | locus YIL066C, strain RNR3, active compounds read low 1.03 | locus YIL073C, strain SPO22, active compounds read low 0.985 | locus YIL125W, strain kgd1, active compounds read low 0.995 | locus YIR030C, strain dcg1, active compounds read low 0.984 | locus YJL092W, strain hpr5, active compounds read low 0.996 | locus YJL095W, strain BCK1 (second series), active compounds read low 1 | locus YJL095W, strain BCK1, active compounds read low 1.01 and 1.05 | locus YJL115W, strain asf1, active compounds read low 1 | locus YJL129C, strain trk1, active compounds read low 1.06 | locus YJL134W, strain LCB3, active compounds read low 1.01 | locus YJL154C, strain vps35, active compounds read low 0.993 | locus YJL164C, strain tpk1, active compounds read low 0.953 | locus YJL166W, strain qcr8, active compounds read low 1.02 | locus YJL168C, strain set2, active compounds read low 1 | locus YJL187C, strain SWE1 (second series), active compounds read low 0.988 | locus YJL187C, strain SWE1, active compounds read low 0.983 | locus YJR043C, strain POL32, active compounds read low 1.02
